Here are results for eleven compounds from PubChem BioAssay.

The subject of experiment [1] is Plasmodium falciparum Sir2 (PF13_0152, Sir2A). As to the kind of experiment: Plasmodium falciparum Sir2A binding compounds – biochemical, small-molecule microarray, 635 nm fluorescence, primary screen (AID 1098).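 Also: score merges spot fluorescence intensity with its signal-to-noise ratio.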 Particulars: fluorescence 635 nm, higher = more signal.
A short description of experiment [2]: probe aDKK1 binding to arrayed compounds – biochemical, biotinylated probe, 635/667 nm fluorescence, primary screen (AID 1099).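 Also: score merges 667nm spot fluorescence with signal to noise across triplicate slides; reference of the scale not given here.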 Particulars: small-molecule microarray, higher = more signal.
A short description of experiment [3]: probe aCHRDL2 binding to arrayed compounds – biochemical, biotinylated probe, 635/667 nm fluorescence, primary screen (AID 1100). Particulars: small-molecule microarray, higher = more signal.
The nature of experiment [4]: change in splice reporter luminescence, either direction, cell-based, HEK293, spliceosome inhibition project, primary screen (AID 1101).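 Also: HEK293 cells carrying a splicing-competent luciferase reporter gene; test concentration not given here.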 Particulars: HEK293 splicing luciferase reporter, 24 h, higher = more signal, called active from +8 up or from −8 down. For orientation: In a reporter assay the amount or activity of a reporter protein is the signal.
The target in experiment [5] is Fibroblast growth factor 10 (Homo sapiens) (UniProt O15520). In words: compounds binding fibroblast growth factor 10 – biochemical, small-molecule microarray, 635 nm fluorescence, primary screen (AID 1102). Particulars: FGF10 binding, fluorescence 635 nm, higher = more signal.
For experiment [6], the system named is glycogen synthase kinase-3 (GSK3A per assay name; protocol says GSK3B). As to the kind of experiment: compounds binding glycogen synthase kinase-3 – biochemical, small-molecule microarray, 635 nm fluorescence, GSK3A, primary screen (AID 1103). Also: the record names both GSK3A and GSK3B. Particulars: fluorescence 635 nm, higher = more signal.
The target in experiment [7] is Epidermal growth factor receptor (Homo sapiens) (UniProt P00533). In words: compounds binding epidermal growth factor receptor – biochemical, small-molecule microarray, 635 nm fluorescence, primary screen (AID 1104).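 Also: score merges 667 nm emission intensity with spot signal to noise over triplicate slides.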 Particulars: EGFR binding, higher = more signal.
The target in experiment [8] is Follistatin-related protein 3 (Homo sapiens) (UniProt O95633). As to the kind of experiment: compounds binding follistatin-related protein 3 – biochemical, small-molecule microarray, 635 nm fluorescence, primary screen (AID 1105).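 Also: score merges emission near 667 nm and signal to noise per printed spot across three slides.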 Particulars: FSTL3 binding, higher = more signal.
Experiment [9] addresses Dickkopf-related protein 1 (Homo sapiens) (UniProt O94907). As to the kind of experiment: small molecules binding DKK1 protein – biochemical, small-molecule microarray, 635 nm fluorescence scan, primary screen (AID 1106).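 Also: score merges emission near 667 nm with signal to noise over three replicate slides.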 Particulars: higher = more signal.
Experiment [10] relates to Inhibin beta A chain (activin A). In words: small molecules binding activin A – biochemical, small-molecule microarray, 635 nm fluorescence scan, primary screen (AID 1107).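 Also: mouse activin A protein probed at 4.33 µg/mL on printed slides; score merges bound-protein fluorescence near 667 nm with spot signal-to-noise.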 Particulars: INHBA, higher = more signal.

The source made the active and inactive calls.

Sequence of Follistatin-related protein 3 (Homo sapiens) (O95633 whole entry, looked up): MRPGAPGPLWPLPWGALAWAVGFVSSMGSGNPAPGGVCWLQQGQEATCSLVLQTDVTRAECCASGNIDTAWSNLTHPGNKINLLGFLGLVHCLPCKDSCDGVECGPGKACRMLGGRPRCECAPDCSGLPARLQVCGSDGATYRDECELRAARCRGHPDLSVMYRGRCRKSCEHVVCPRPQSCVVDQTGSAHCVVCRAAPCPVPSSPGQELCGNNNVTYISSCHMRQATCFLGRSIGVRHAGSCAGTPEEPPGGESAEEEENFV
Sequence of Epidermal growth factor receptor (Homo sapiens) (P00533 whole entry, looked up): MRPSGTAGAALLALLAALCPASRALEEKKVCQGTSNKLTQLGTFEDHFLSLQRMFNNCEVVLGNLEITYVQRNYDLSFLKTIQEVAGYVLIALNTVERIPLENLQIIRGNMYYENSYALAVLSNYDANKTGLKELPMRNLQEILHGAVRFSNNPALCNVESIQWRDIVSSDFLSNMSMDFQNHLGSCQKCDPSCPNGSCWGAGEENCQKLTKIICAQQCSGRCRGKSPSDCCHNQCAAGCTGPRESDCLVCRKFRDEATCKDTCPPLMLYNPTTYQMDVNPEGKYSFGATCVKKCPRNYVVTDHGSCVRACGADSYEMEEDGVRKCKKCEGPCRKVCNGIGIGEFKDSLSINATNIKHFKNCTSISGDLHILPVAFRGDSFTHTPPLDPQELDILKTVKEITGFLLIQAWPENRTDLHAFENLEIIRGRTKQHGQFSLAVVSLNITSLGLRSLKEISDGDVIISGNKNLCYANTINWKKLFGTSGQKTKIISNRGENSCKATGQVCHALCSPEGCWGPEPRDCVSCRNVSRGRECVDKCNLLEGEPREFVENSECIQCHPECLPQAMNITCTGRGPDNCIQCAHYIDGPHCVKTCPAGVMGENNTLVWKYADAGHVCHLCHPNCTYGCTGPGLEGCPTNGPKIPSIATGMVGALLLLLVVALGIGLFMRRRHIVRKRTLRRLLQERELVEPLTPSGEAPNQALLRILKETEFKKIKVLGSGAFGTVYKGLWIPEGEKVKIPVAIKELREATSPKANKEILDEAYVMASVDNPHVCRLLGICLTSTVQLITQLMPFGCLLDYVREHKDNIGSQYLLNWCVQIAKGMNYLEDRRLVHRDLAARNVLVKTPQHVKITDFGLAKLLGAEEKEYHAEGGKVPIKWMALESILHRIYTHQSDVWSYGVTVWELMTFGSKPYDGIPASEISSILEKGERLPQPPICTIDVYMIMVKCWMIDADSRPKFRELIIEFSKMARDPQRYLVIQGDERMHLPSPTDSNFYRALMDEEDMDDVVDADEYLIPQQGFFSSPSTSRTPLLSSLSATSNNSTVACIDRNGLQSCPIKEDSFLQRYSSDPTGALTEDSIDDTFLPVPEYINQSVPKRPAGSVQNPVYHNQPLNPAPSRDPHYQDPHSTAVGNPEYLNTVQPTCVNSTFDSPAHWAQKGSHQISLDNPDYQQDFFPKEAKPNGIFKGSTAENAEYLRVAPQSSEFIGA
Sequence of Fibroblast growth factor 10 (Homo sapiens) (O15520 whole entry, looked up): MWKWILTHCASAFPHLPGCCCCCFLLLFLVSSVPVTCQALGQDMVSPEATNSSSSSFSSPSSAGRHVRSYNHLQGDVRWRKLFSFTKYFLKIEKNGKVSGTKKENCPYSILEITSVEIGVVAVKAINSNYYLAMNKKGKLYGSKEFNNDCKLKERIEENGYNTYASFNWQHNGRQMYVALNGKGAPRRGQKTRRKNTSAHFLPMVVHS
Sequence of Dickkopf-related protein 1 (Homo sapiens) (O94907 whole entry, looked up): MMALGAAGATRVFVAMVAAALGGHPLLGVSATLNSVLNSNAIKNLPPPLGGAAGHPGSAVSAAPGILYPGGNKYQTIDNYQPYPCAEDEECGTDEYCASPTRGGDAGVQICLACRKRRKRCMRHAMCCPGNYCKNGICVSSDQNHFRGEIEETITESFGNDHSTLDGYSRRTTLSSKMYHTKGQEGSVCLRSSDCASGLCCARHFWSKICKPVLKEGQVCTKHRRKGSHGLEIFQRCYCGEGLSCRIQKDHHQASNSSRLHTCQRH

For the compound `CCOC(=O)C1=CCC(c2ccncc2)N(S(=O)(=O)c2ccc(C)cc2)C1` (stereo not given), the composite z-score in experiment [1] was found to be 1.03; in experiment [2] it was 0.205; in [3], 0.198; in [5], 1.34; in experiment [6], 1.29; in experiment [7] it was 0.432. In addition, the composite z-score was determined as 1.05 in experiment [8], 0.332 in experiment [9] and 0.856 in [10]. Further, in [4], the z-score was -1.3 (inactive).
Take `CC(=O)NCCCC[C@@H]1NC(=O)[C@H]2C[C@@H](C(=O)NCCCCCN)[C@@H](c3ccc(O)cc3)N2C1=O`: the composite z-score in experiment [1] is 0.863; in experiment [2] it was 0.316; in [3], 0.17; in experiment [5], 0.544; in experiment [6], 1.29; in [7], 0.511. In addition, the composite z-score in [8] worked out at 0.777; in [9] it was 1.02; in experiment [10], 0.792. In experiment [4], the z-score was 0.0809 (inactive).
In the case of `COC(=O)C[C@H]1O[C@]2(C(=O)N(C)c3ccccc32)[C@@H](C)[C@@H]1[Si](C)(C)c1ccccc1`, the composite z-score in experiment [1] was -0.0153; in [2] it was -0.0571; in experiment [3], -0.261; in experiment [5] it was 0.988; in experiment [6], 0.96; in experiment [7], 0.753. Moreover, the composite z-score is 0.837 in experiment [8], 1.11 in experiment [9] and -0.399 in [10]. Moreover, the z-score in [4] is -1.25 (inactive).
For `CCCCCCCCCCC(O)C1C=CC2C(=O)N(C)C(=O)C2N1Nc1ccccc1` (stereo not given), the composite z-score in experiment [1] was -1.02; in experiment [2], -0.0132; in experiment [3] it was 0.937; in [5], -1.09; in [6] it was -1.09; in experiment [7], -1.33. The composite z-score was -1.54 in experiment [8], -1.22 in experiment [9] and 1.17 in [10]. The z-score in experiment [4] is 0.953 (inactive).
As for `O=C1C2C=CC(C(O)C3CC=CCC3)N(Nc3ccc([N+](=O)[O-])cc3)C2C(=O)N1c1ccccc1` (stereo not given), the composite z-score in experiment [1] came to 0.811; in [2] it was 1.47; in [3], 1.03; in [5] it was 1; in experiment [6], 1.1; in experiment [7], 0.619. The results for the composite z-score in [8], in experiment [9] and in experiment [10] were 1.44, 0.386 and 1.2, respectively. Besides, the z-score in experiment [4] is 0.809 (inactive).
As for `CCCCCCc1nc(Cc2cc(OC)c(OC)c(OC)c2)c(C)c2c1[Si](C(C)C)(C(C)C)OC2`, the composite z-score in [1] is 0.197; in experiment [2], -0.1; in [3], -0.35; in experiment [5], 0.261; in experiment [6] it was 0.104; in experiment [7], -0.0718. In addition, the composite z-score in experiment [8] came out at 0.237; in experiment [9], 0.163; in experiment [10], 0.987. Besides, in experiment [4], the z-score is -2.3 (inactive).
As for `C=CCNC(=O)[C@H]1[C@@H]2C(=O)O[C@@H](c3ccccc3)[C@@H](c3ccccc3)N2[C@@H](c2ccc(O)cc2)[C@]12C(=O)N(C(=O)OCCOC)c1ccc(C#Cc3ccc(OC)cc3)cc12`, the composite z-score in experiment [1] is 1.21; in [2], -0.0387; in experiment [3] it was 0.478; in experiment [5], 0.88; in experiment [6], 1.08; in experiment [7], 0.215. Moreover, the composite z-score in experiment [8] turned out to be 0.448; in experiment [9], 0.211; in [10] it was 0.794. Further, the z-score in experiment [4] was -0.294 (inactive).
As to `COC(=O)C(CC#Cc1ccc2c(c1)[C@]1(C(=O)N2)[C@H](c2ccc(OCCO)cc2)N2[C@H](c3ccccc3)[C@H](c3ccccc3)OC(=O)[C@H]2[C@@H]1C(N)=O)C(=O)OC`, the composite z-score was 1.01 in experiment [1]; -0.201 in [2]; 0.669 in [3]; -0.122 in [5]; -0.0277 in [6]; -0.69 in experiment [7]. Further, the composite z-score in experiment [8] was 0.025; in experiment [9], -0.531; in experiment [10], 0.161. The z-score in [4] was 0.373 (inactive).
In the case of `COC(=O)[C@@]1(Cc2ccc(F)cc2)[C@@H]2C(=CC(=O)[C@H]2CC(=O)C(=O)N2CCCC2)CN1C(=O)c1ccccc1`, the composite z-score in [1] is 0.9; in experiment [2], 1.72; in experiment [3] it was 0.978; in experiment [5] it was 1.48; in experiment [6], 0.573; in experiment [7] it was 1.36. The composite z-score in experiment [8] amounted to 1.39; in experiment [9] it was 0.467; in experiment [10], 1.19. The z-score in experiment [4] was -4.12 (inactive).
Turning to `Cc1ccc(S[C@]2(C(=O)NCc3ccccc3)CC(=O)N(Cc3ccccc3C(F)(F)F)[C@@H]2c2ccc(CO)cc2I)cc1`, the composite z-score in [1] is 1.62; in experiment [2], 0.211; in experiment [3] it was 0.831; in experiment [5], -0.557; in experiment [6] it was -0.498; in experiment [7] it was -1.3. In addition, the composite z-score is -0.793 in experiment [8], -0.749 in experiment [9] and 1.07 in experiment [10]. In addition, the z-score in [4] was -0.494 (inactive).
Regarding `O=C1NC(=O)C2C1C=CC(C(O)c1ccc(F)cc1)N2Nc1ccc(Cl)cc1Cl` (stereo not given), the composite z-score in experiment [1] is -0.315; in [2] it was 0.96; in experiment [3], 1.12; in experiment [5] it was 0.327; in [6], -0.923; in experiment [7], -0.416. Moreover, the composite z-score in experiment [8] is -0.194; in experiment [9] it was -0.459; in [10], 0.924. The z-score in [4] is 1.65 (inactive).
